This is an account of results in ChEMBL document CHEMBL2218924, “A broad activity screen in support of a chemogenomic map for kinase signalling research and drug discovery” (Biochem J, 2013).

Assay [1] addresses T1, Serine/threonine-protein kinase 4 (Homo sapiens) (UniProt Q13043).
T1 sequence (whole entry): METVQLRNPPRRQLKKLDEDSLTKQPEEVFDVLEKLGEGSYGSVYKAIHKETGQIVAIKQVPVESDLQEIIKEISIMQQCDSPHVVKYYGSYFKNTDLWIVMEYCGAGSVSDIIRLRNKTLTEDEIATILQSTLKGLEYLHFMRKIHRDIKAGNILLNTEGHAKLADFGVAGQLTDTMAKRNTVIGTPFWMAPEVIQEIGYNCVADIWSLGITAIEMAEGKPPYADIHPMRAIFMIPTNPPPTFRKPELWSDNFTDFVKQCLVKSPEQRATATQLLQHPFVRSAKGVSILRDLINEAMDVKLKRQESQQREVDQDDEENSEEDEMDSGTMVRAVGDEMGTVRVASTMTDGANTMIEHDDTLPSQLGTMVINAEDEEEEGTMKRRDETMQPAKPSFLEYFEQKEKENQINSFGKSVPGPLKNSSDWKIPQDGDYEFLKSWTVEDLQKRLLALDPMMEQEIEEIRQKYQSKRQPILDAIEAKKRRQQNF
The conditions noted are these: at 1 µM.

Assay [2] concerns the target T1, Serine/threonine-protein kinase 4 (Homo sapiens). As to conditions: at 10 µM.
Assay [3] addresses T2, Serine/threonine-protein kinase 3 (Homo sapiens) (UniProt Q13188).
T2 sequence (whole entry): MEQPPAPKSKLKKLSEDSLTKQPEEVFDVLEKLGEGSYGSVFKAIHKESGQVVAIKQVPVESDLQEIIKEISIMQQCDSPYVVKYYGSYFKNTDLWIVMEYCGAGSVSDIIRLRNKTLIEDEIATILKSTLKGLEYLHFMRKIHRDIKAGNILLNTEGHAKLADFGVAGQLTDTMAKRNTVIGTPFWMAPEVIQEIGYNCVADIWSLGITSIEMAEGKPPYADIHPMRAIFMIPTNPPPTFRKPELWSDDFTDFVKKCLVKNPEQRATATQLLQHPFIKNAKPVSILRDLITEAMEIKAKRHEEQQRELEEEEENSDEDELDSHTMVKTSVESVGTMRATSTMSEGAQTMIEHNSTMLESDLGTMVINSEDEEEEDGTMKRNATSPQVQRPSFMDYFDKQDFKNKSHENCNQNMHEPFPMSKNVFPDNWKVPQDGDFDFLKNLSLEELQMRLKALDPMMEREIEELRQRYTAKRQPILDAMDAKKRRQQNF
The conditions noted are these: at 1 µM.

For assay [4], the target named is T2, Serine/threonine-protein kinase 3 (Homo sapiens). As to conditions: at 10 µM.
The target of assay [5] is Serine/threonine-protein kinase 24 (Homo sapiens) (UniProt Q9Y6E0). As to conditions: at 1 µM.
Assay [6] has the same target. As to conditions: at 10 µM.
Assay [7] concerns the target T3, Tyrosine-protein kinase Mer (Homo sapiens) (UniProt Q12866).
T3 sequence (whole entry): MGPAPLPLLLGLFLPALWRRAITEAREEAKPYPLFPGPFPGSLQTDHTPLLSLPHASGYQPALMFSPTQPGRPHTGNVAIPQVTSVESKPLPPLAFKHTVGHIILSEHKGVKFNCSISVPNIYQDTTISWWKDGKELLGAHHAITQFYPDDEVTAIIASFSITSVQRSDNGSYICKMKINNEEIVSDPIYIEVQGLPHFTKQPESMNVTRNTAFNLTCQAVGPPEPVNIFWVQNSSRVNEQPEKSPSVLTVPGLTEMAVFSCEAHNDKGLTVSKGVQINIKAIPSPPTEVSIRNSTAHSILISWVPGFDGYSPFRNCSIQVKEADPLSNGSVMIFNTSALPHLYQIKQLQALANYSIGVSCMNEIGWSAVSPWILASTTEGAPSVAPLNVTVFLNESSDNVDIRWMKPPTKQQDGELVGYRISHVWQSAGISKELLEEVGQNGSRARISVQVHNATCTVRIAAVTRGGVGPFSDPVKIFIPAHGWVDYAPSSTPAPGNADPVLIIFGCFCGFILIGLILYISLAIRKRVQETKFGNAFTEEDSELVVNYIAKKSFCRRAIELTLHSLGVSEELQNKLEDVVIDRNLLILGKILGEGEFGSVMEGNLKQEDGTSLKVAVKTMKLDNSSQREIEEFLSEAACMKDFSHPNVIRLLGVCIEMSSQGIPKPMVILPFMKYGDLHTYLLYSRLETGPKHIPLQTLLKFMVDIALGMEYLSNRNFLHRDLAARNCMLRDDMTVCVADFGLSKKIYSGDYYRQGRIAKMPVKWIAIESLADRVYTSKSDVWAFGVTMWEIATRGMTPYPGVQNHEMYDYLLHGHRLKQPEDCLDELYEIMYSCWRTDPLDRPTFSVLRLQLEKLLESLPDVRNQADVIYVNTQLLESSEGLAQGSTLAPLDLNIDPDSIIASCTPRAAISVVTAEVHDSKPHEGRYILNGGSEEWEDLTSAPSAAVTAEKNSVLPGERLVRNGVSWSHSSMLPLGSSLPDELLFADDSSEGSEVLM
The conditions noted are these: at 1 µM.

In assay [8] the target is T3, Tyrosine-protein kinase Mer (Homo sapiens). The conditions noted are these: at 10 µM.
The target in assay [9] is MAP kinase-interacting serine/threonine-protein kinase 2 (Homo sapiens) (UniProt Q9HBH9). The conditions noted are these: at 1 µM.
Assay [10] has the same target. As to conditions: at 10 µM.
For assay [11], the target named is Ribosomal protein S6 kinase alpha-5 (Homo sapiens) (UniProt O75582). The conditions noted are these: at 1 µM.
Assay [12] has the same target. As to conditions: at 10 µM.
For assay [13], the target named is Serine/threonine-protein kinase MRCK beta (Homo sapiens) (UniProt Q9Y5S2). The conditions noted are these: at 1 µM.
The target in assay [14] is Ribosomal protein S6 kinase alpha-4 (Homo sapiens) (UniProt O75676). The conditions noted are these: at 1 µM.
Assay [15] has the same target. As to conditions: at 10 µM.
Assay [16] concerns the target SRSF protein kinase 3 (Homo sapiens) (UniProt Q9UPE1). The conditions noted are these: at 1 µM.
Assay [17] addresses Hepatocyte growth factor receptor (Homo sapiens) (UniProt P08581). The conditions noted are these: at 1 µM.
Assay [18] has the same target. As to conditions: at 10 µM.
The target in assay [19] is SRSF protein kinase 3 (Homo sapiens) (UniProt Q9UPE1). As to conditions: at 10 µM.
For assay [20], the target named is Serine/threonine-protein kinase MRCK beta (Homo sapiens) (UniProt Q9Y5S2). The conditions noted are these: at 10 µM.

The residual activity is the signal under treatment as a percentage of the control signal.

Sequence of Hepatocyte growth factor receptor (Homo sapiens) (P08581 whole entry): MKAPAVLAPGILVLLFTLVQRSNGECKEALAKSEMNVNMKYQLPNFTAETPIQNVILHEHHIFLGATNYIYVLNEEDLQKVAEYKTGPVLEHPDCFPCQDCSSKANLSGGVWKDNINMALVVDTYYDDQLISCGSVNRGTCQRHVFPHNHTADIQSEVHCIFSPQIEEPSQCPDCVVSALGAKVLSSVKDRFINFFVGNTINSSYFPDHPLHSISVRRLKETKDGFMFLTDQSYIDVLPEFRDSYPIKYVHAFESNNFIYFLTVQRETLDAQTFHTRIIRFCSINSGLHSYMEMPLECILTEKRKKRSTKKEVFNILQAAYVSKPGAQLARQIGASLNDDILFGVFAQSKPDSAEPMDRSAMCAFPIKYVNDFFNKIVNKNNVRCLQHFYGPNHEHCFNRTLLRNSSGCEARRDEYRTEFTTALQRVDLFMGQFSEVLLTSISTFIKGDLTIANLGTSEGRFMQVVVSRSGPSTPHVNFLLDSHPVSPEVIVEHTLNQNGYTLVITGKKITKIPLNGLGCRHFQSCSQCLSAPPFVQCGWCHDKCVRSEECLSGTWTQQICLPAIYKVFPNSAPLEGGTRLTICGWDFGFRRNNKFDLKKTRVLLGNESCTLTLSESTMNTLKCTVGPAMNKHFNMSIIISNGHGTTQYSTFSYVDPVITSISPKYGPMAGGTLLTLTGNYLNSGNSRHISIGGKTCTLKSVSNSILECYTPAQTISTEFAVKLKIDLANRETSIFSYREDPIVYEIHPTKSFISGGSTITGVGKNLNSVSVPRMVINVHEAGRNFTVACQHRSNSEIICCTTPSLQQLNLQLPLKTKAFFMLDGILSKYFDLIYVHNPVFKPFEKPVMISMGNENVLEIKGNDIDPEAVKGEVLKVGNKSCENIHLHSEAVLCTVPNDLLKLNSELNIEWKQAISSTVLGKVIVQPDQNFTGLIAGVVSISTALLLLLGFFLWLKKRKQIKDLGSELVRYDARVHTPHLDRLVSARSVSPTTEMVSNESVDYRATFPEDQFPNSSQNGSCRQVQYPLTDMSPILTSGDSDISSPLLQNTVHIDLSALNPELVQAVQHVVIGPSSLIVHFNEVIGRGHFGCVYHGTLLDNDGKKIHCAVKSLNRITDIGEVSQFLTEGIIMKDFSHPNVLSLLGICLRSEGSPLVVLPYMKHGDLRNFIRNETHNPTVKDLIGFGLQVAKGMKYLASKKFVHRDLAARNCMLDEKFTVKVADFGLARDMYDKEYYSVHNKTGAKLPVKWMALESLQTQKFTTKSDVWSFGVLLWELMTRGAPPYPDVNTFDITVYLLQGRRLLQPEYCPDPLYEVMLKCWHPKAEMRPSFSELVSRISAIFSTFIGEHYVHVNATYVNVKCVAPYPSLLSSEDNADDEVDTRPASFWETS
Sequence of MAP kinase-interacting serine/threonine-protein kinase 2 (Homo sapiens) (Q9HBH9 whole entry, looked up): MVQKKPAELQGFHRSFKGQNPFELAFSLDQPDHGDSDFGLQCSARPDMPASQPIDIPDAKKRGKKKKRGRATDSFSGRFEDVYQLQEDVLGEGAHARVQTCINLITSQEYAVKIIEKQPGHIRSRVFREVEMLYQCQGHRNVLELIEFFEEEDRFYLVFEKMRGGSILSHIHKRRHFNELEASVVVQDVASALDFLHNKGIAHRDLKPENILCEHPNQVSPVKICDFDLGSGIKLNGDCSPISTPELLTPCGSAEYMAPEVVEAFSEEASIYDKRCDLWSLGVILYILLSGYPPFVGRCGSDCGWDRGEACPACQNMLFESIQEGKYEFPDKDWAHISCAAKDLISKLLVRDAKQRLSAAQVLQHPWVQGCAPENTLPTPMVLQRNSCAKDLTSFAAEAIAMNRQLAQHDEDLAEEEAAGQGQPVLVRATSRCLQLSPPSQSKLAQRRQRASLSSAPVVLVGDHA
Sequence of Serine/threonine-protein kinase 24 (Homo sapiens) (Q9Y6E0 whole entry, looked up): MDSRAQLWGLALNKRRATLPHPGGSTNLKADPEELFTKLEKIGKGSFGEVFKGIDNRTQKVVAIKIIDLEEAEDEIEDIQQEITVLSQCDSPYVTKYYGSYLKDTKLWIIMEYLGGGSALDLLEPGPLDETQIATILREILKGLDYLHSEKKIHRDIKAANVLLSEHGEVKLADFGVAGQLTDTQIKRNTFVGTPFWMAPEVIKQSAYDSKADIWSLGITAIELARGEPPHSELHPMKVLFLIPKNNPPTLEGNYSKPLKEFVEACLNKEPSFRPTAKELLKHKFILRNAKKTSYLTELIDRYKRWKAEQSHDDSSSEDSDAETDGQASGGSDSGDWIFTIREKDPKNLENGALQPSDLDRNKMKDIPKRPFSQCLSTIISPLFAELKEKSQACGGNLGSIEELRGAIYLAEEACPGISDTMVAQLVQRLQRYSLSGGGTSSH
Sequence of Ribosomal protein S6 kinase alpha-4 (Homo sapiens) (O75676 whole entry, looked up): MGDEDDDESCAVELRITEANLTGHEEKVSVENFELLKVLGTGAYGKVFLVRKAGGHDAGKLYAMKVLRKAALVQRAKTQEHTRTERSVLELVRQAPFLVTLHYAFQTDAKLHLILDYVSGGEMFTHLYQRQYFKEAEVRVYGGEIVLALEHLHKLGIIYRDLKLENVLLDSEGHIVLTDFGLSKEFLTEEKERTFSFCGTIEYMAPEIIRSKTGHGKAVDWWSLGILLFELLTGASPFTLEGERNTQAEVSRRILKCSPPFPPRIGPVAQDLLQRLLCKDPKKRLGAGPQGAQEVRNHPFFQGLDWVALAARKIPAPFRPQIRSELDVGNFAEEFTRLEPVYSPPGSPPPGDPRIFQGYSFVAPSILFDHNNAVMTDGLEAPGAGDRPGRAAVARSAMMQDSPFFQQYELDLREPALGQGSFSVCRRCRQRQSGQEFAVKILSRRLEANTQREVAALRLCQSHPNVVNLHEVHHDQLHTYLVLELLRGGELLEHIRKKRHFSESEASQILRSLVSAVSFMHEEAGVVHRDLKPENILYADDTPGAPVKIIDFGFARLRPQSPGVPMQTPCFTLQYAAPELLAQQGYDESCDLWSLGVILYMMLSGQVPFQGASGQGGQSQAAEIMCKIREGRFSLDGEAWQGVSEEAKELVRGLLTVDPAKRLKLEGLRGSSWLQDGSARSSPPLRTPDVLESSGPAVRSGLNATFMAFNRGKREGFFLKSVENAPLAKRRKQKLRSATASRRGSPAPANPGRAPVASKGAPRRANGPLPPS
Sequence of Ribosomal protein S6 kinase alpha-5 (Homo sapiens) (O75582 whole entry, looked up): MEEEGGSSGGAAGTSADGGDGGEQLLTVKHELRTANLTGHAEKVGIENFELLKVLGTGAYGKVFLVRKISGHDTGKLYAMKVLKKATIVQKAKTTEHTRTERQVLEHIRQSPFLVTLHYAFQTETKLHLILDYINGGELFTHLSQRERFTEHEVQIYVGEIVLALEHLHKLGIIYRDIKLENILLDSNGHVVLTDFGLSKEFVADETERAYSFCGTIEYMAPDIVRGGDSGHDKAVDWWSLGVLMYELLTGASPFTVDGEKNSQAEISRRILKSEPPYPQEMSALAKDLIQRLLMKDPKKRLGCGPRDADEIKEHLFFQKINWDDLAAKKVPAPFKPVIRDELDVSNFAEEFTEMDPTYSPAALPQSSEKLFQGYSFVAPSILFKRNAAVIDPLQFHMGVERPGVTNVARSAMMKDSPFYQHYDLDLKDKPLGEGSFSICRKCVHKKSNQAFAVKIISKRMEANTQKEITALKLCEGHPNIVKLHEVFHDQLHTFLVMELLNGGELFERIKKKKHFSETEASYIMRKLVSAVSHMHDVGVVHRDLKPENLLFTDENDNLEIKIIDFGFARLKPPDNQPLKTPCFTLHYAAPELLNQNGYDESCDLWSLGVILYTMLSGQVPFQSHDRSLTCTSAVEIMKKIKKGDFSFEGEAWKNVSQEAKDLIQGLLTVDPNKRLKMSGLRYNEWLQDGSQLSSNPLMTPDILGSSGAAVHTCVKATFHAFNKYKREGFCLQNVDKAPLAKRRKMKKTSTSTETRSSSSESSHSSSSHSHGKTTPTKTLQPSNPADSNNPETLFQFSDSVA
Sequence of SRSF protein kinase 3 (Homo sapiens) (Q9UPE1 whole entry): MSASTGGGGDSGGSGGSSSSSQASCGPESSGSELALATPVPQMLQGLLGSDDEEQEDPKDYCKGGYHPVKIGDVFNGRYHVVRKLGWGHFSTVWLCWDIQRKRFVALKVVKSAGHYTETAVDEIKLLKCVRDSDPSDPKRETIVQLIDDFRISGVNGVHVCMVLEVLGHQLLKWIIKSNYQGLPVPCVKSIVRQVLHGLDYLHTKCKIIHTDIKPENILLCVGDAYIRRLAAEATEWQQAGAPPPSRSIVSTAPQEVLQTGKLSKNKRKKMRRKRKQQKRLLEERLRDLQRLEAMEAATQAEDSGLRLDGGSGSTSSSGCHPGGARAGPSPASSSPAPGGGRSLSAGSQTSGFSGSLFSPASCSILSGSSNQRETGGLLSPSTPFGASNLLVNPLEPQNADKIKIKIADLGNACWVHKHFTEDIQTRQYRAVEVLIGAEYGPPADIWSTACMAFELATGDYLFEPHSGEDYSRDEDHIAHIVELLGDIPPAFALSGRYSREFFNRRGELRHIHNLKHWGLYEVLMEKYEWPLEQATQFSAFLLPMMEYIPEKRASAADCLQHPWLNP

On to `O=C1NC(=O)C(c2cn(CCCO)c3ncccc23)=C1c1cnccn1`, for which the residual activity in assay [1] came to 77%; in assay [2], 60%; in assay [3], 92%; in assay [4], 91%; in assay [5], 73%; in assay [6] it was 57%. For the same compound, the residual activity amounted to 89% in assay [7], 86% in assay [8], 76% in assay [9] and 67% in assay [10].
With `COc1ccc(CNC(=O)Nc2ncc([N+](=O)[O-])s2)cc1`, the residual activity in assay [11] came out at 114%; in assay [12], 129%; in assay [1], 108%; in assay [2], 105%; in assay [5], 69%; in [6] it was 80%.
`Cc1cc(C)c(/C=C2\C(=O)Nc3ccccc32)[nH]1`: the residual activity in assay [13] was 99%; in assay [14], 61%; in assay [15], 39%; in assay [16], 99%; in [1], 51%; in assay [2], 20%. The residual activity worked out at 72% in assay [6]; 4% in assay [7]; 2% in [8]; 101% in [17]; 98% in assay [18].
Turning to `COc1cc2nccc(Oc3ccc(NC(=O)Nc4cc(C)on4)c(Cl)c3)c2cc1OC`, the residual activity in assay [11] was found to be 107%; in assay [12], 80%; in assay [2], 56%; in assay [3], 68%; in assay [4] it was 28%; in assay [5] it was 118%. The residual activity turned out to be 78% in assay [6]; 7% in assay [7]; 4% in assay [8]; 105% in assay [9]; 64% in assay [10].
Regarding `CN([C@@H](Cc1ccc(OS(=O)(=O)c2cccc3cnccc23)cc1)C(=O)N1CCN(c2ccccc2)CC1)S(=O)(=O)c1cccc2cnccc12`, the residual activity stood at 100% in [16], 99% in assay [3], 85% in assay [17] and 114% in assay [18].
For `CC(C)(C)c1nc2c3ccc(F)cc3c3c(=O)[nH]ccc3c2[nH]1`, the residual activity in assay [14] turned out to be 36%; in [15], 44%; in [16] it was 79%; in [1], 8%; in assay [2] it was 10%; in [3] it was 14%. The residual activity in [4] was 4%; in [5], 41%; in [6] it was 37%; in assay [7], 29%; in assay [8] it was 42%; in [9], 66%. The residual activity in assay [10] was 65%.
In the case of `CCCCc1c(-c2ccc(OC)cc2)[nH]c2nccnc12`, the residual activity turned out to be 103% in assay [13]; 111% in assay [11]; 117% in assay [12]; 102% in [16]; 87% in assay [19]; 71% in [1]. Besides, the residual activity stood at 40% in assay [2]; 68% in assay [4]; 70% in [5]; 60% in assay [6]; 68% in assay [7]; 80% in assay [8]. For the same compound, the residual activity in assay [17] came out at 118%.
With `O=c1cc(N2CCOCC2)oc2c(-c3ccccc3)cccc12`, the residual activity was 65% in assay [20], 59% in assay [5] and 55% in [6].
As to `O=C1NC(=O)C(c2c[nH]c3ccccc23)=C1c1c[nH]c2ccccc12`, the residual activity came out at 73% in [11]; 19% in assay [12]; 49% in assay [14]; 6% in assay [15]; 35% in assay [19]; 41% in assay [1]. The residual activity in assay [2] is 7%; in assay [3] it was 64%; in assay [4], 9%; in assay [5], 21%; in assay [6], 2%; in assay [8], 33%. In addition, in assay [18], the residual activity is 43%.
As for `COc1cc2c(cc1OC)-c1n[nH]c(Nc3cccc(F)c3)c1C2`, the residual activity was 100% in assay [20]; 114% in assay [16]; 66% in [19]; 83% in assay [1]; 73% in assay [2]; 98% in assay [3]. The residual activity was found to be 76% in assay [4]; 61% in [5]; 49% in assay [6]; 73% in assay [9]; 30% in [10].
`COc1ccc(Cl)cc1NC(=O)Nc1cc(C)nc2ccccc12`: the residual activity was found to be 87% in [13]; 76% in assay [20]; 95% in assay [15]; 93% in [1]; 79% in assay [2]; 70% in [5]. Besides, the residual activity in [6] worked out at 83%; in [17], 89%; in [18], 80%.
